From article PMC4336329 (PLoS ONE, 2015)
Out of some 310,000 compounds screened, about 2,200 (0.71%) showed an effect of 50% or more. Effects have a minus sign here. Many of the other results were omitted from the sample, so strong results are more common in it than they were.

Molecular target: human ether-à-go-go-related gene (hERG) potassium channel (human, UniProt Q12809)
Assay: primary screen, population patch clamp on CHO cells stably expressing hERG; higher = less effect of the substance

Sequence of human ether-à-go-go-related gene (hERG) potassium channel (Q12809 whole entry, looked up): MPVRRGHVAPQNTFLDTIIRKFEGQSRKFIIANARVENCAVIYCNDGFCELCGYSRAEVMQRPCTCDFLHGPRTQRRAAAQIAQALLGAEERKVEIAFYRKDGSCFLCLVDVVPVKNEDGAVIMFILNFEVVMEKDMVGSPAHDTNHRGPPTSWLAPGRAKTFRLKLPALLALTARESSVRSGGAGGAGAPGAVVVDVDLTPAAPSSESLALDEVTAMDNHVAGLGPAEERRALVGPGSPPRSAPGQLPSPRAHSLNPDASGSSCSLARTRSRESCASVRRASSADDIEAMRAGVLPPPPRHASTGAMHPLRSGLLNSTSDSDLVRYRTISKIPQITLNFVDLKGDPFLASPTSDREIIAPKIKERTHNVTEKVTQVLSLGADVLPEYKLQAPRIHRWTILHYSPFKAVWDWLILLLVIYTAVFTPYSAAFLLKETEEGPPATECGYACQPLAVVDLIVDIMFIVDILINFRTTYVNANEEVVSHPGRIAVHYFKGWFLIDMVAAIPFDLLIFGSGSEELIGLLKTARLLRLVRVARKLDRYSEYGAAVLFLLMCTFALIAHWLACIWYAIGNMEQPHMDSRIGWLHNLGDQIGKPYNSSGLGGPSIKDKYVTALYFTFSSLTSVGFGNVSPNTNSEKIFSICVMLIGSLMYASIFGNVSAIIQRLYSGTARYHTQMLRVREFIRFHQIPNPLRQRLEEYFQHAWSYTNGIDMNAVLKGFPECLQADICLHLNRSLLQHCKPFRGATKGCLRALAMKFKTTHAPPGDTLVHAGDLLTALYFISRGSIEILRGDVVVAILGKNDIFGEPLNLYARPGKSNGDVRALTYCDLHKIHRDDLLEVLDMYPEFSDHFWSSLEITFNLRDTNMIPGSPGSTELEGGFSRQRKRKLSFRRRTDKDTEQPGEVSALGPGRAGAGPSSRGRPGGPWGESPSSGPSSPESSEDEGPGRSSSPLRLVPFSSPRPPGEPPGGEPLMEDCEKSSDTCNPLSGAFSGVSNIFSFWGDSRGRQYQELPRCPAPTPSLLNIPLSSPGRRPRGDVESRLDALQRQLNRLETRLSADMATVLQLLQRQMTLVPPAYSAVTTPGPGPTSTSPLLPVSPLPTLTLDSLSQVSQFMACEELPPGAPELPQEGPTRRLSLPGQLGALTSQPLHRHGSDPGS

| SMILES | hERG current change (%, negative = inhibition) at 1uM [%] |
| --- | --- |
| CCC(=O)c1ccc(OCC(O)CNCc2ccc(F)cc2)cc1 (centres unmarked) | -12.8 |
| Cc1ccc(-c2nc(CS(=O)(=O)CC(=O)NCCN3CCCC3)c(C)o2)cc1 | 7.76 |
| COc1ccc(/C=C2\SC(=S)N(CCC(=O)N3CCCCC3)C2=O)cc1 | -2.37 |
| COc1ccc(CN(C)CC(O)COC(c2ccc(OC)cc2)c2ccc(OC)cc2)cc1 (centres unmarked) | -80.8 |
| CCC(=O)c1ccccc1OCCN1CCN(Cc2ccccc2)CC1.O=C(O)C(=O)O | -21.9 |
| C=C(C)c1cccc(C(C)(C)NC(=O)NC2CC(C)(C)NC(C)(C)C2)c1 | 7.67 |
| COc1ccc(S(C)(=O)=O)cc1S(C)(=O)=O | 12.3 |
| Cc1[nH]n(-c2ccccc2)c(=O)c1C=Nc1ccc(S(=O)(=O)Nc2nccs2)cc1 | 12.2 |
| COc1ccc(C(=O)C2CN(C)CC2c2ccc(Cl)cc2)cc1 (centres unmarked) | -18.3 |
| CCOC(=O)/C(C#N)=C/C=C1\C=Cc2ccccc2N1CC | 14.8 |
| Cc1ccc(CN2CCN(Cc3cccc4c3OCO4)CC2CCO)cc1 (centres unmarked) | -16.1 |
| CC1CCCN(CC(=O)Nc2ccc(S(=O)(=O)N3CCCCCC3)cc2)C1 (centres unmarked) | -1.45 |
| CCc1cc(C(c2ccc(F)cc2)N2CCOCC2)c(NC(=O)c2ccccc2)s1 (centres unmarked) | 11.2 |
| CC(OC(=O)CCC1CCCCC1)C(=O)Nc1ccc(S(N)(=O)=O)cc1 (centres unmarked) | 9.83 |
| O=C(c1ccco1)N1CCN(C(=O)C2CC(c3ccccc3F)=NO2)CC1 (centres unmarked) | 3.75 |
| COc1ccc(/C=C(/NC(=O)c2ccc([N+](=O)[O-])cc2)C(=O)NCCCN(C)C)cc1 | -65.3 |
| O=C(C[n+]1cn(C(F)F)c2ccccc21)c1ccc(Br)cc1.[Br-] | 3.52 |
| CCOc1ccc(CN2CCN(C/C=C/c3ccc(OC)cc3)CC2CCO)cc1 (centres unmarked) | -77.1 |
| CN(C)CCCN(C(=O)C1COc2ccccc2O1)c1nc2ccc(F)cc2s1.Cl (centres unmarked) | -64.9 |
| CN1C(C(=O)NCc2ccc(OC(F)(F)F)cc2)CC2Cn3c(nc4cc5ccccc5cc43)C21 (centres unmarked) | -14.7 |
| CC(C)C(NC(=O)C1CCCCC1)C(=O)N1CCN(c2ccc(F)cc2)CC1 (centres unmarked) | -32.1 |
| CC1(C)C(=O)C2(CCCCC2)C(=O)OC1C(=O)c1ccccc1 (centres unmarked) | 6.81 |
| Cn1c(N)c(C(=O)COc2ccc(Cl)cc2Cl)c(=O)n(C)c1=O | 12.3 |

| SMILES | hERG current change (%, negative = inhibition) at 1uM [%] |
| --- | --- |
| O=C(c1nn(Cc2ccccc2)c(=O)c2ccccc12)N1CCN(C/C=C/c2ccccc2)CC1 | -38.3 |
| COC(=O)C(CC(C)C)NC(=O)c1ccc([N+](=O)[O-])cc1 (centres unmarked) | 0.193 |
| CN(Cc1c(F)cccc1Cl)C(=O)CNC(=O)c1ccc2c(c1)OCO2 | 13.8 |
| c1ccc(-c2noc(-c3cccs3)n2)nc1 | 7.74 |
| Cc1ccc(C(=O)Nc2cccc(-c3ccc(N4CCOCC4)nn3)c2)cc1 | 4.57 |
| COc1ccc(C(=O)N/C(=C\c2ccccc2)C(=O)NCCCn2ccnc2)cc1 | -18.2 |
| CCCOc1ccccc1N/C(N)=N/c1nc(C)cc(C)n1 | -59.4 |
| O=[N+]([O-])c1ccc(N2CCN(C(=S)Nc3ccc(F)cc3)CC2)cc1 | -23.8 |
| CCOC(=O)N1CCC(N2CCCC(C(=O)c3cccc(OC(C)C)c3)C2)CC1 (centres unmarked) | -61.3 |
| CCC(=O)N1c2ccc(S(=O)(=O)N3CCN(C)CC3)cc2CC1C (centres unmarked) | 4.4 |
| Cc1cccc(Cn2c(SCCN3CCCCC3)nc3c2c(=O)[nH]c(=O)n3C)c1 | -80.7 |
| COc1cccc(OC)c1C(=O)Nc1ccncc1 | 17.4 |
| COc1ccc(CN2CCCC(C(=O)c3ccc(Cl)cc3)C2)c(O)c1 (centres unmarked) | -21.3 |
| C[C@](N)(CCP(=O)(O)O)C(=O)O.Cl | -5.32 |
| Cc1ccc(N2CC(O)Cn3c2nc2c3c(=O)n(C)c(=O)n2C)cc1 (centres unmarked) | 13.5 |
| O=C(NC1CCCCC1)c1ccccc1NC(=O)C1CC(=O)N(c2ccccc2)C1 (centres unmarked) | -64.3 |
| Cc1nn(C/C(C#N)=N\O)c(C)[n+]1N.[Cl-] | 11.8 |
| O=C(CCNS(=O)(=O)c1ccc(Cl)cc1)N1CCN(Cc2ccccc2)CC1 | -16.1 |
| O=C(c1ccco1)N1CCN(C(=O)C2CCN(S(=O)(=O)c3cccs3)CC2)CC1 | -26.1 |
| CC(C)Cc1ccc(CN2CCCC(NC(=O)c3ccnn3C)C2)cc1 (centres unmarked) | -50.4 |
| CCN(CC)c1ccc(CNc2nc3ccccc3n2CCN2CCCCC2)cc1 | -18 |
| CSc1nc(-c2ccco2)cc(C(F)(F)F)c1C#N | 12 |
| CCOc1ccc(CN2CCN(C(=O)c3ccccc3)CC2)cc1 | -1.03 |

| SMILES | hERG current change (%, negative = inhibition) at 1uM [%] |
| --- | --- |
| CN1CCN(Cc2ccccc2Sc2ccccc2)CC1.O=C(O)/C=C\C(=O)O | -68.1 |
| O=C(NCCc1ccccc1)C1CC(=O)N(c2ccc3c(c2)OCCO3)C1 (centres unmarked) | 7.34 |
| O=C(NCc1ccco1)C1CCCN(S(=O)(=O)c2ccc(-n3cnnn3)cc2)C1 (centres unmarked) | -26.8 |
| Cl.O=C(CCN1CCOCC1)Nc1ccc(Cl)cc1 | 8.71 |
| CCOC(=O)Cn1nnc(-c2cccc(OC)c2)n1 | 9.82 |
| CCOc1ccc(CN2CCC(Cc3ccccc3)CC2)cc1 | -76.8 |
| CC(C)C[C@H](NC(=O)c1nc[nH]c1C(=O)N[C@@H](CC(C)C)C(=O)OCc1ccccc1)C(=O)OCc1ccccc1 | 9.56 |
| O=C(O)C(=O)O.c1ccc(COc2ccc(OCCCCN3CCCC3)cc2)cc1 | -28.2 |
| O=C(COC(=O)c1c[nH]c2ccccc12)Nc1ccc(F)cc1 | -1.51 |
| CCN(CC)S(=O)(=O)c1cc(C)ccc1NC(=S)Nc1cccnc1 | 3.41 |
| COc1ccc(N2CCN(CC(O)COc3ccc(C)cc3C)CC2)cc1.Cl (centres unmarked) | -54.6 |
| O=C1NN(c2ccc(Cl)c(Cl)c2)C(=O)/C1=C/c1ccc(-c2ccccc2C(=O)O)o1 | 13 |
| Cc1ccc(NC(=O)CN2C(=O)NC(C)(c3ccc(Cl)cc3)C2=O)cc1 (centres unmarked) | 14.4 |
| Cc1ccc(OCC(=O)N2CCC3(CC2)CC(=O)c2ccccc2O3)cc1 | -49 |
| COc1ccc(-c2coc3c(CN4CCCCC4)c(O)c(CN4CCCCC4)c(O)c3c2=O)cc1 | -88 |
| CCOC(=O)c1c(NC(=O)Nc2ccc(C)cc2)sc2c1CCN(C)C2 | 9.62 |
| Cn1c(CN2CCCCC2)nc2cc(NS(=O)(=O)c3ccc(Cl)cc3)ccc21 | -9.75 |
| CCN(CC)c1ccc(NC(=O)CN2CCN(CC(=O)Nc3ccccc3F)CC2)cc1 | -13 |
| Cc1ccc(-c2csc(N3CCC(NS(=O)(=O)c4ccc5c(c4)OCCO5)CC3)n2)cc1 | 9.83 |
| COc1ccc(S(=O)(=O)N2CCCCC2)cc1NC(=O)c1ccc([N+](=O)[O-])o1 | 12.4 |
| Cc1cccn2c(=O)c3cc(C(=O)NC4CCCC4)c(=N)n(C4CCCCC4)c3nc12 | -81.9 |
| Cc1ccc(C(=O)CSc2nnc(COc3ccc(C#N)cc3)n2-c2ccccc2)cc1 | 11.8 |
| COc1cccc(CCN2CCC(CNS(=O)(=O)c3cc(-c4cc(C)no4)ccc3OC)CC2)c1 | -66.3 |

| SMILES | hERG current change (%, negative = inhibition) at 1uM [%] |
| --- | --- |
| Cc1onc(-c2ccccc2Cl)c1C(=O)OCc1nnc(-c2ccccc2)o1 | 3.84 |
| COc1ccc(CC(=O)NNS(=O)(=O)c2ccc([N+](=O)[O-])cc2)cc1OC | 16 |
| O=C(CN1CCN(CCO)CC1)Nc1ccc(Cl)cc1C(=O)c1ccccc1 | -80.7 |
| Cc1ccc(S(=O)(=O)NCC2CCC(C(=O)NCCCN3CCCC3=O)CC2)cc1 (centres unmarked) | 11.2 |
| N#Cc1ccc(CN2CCN(C(=O)CCNS(=O)(=O)c3ccc(F)c(F)c3)CC2)cc1 | -62.3 |
| O=C(Nc1ccncc1)Nc1cccc(Cl)c1 | 6.49 |
| Cc1ccsc1/C=N/Nc1ncnc2nc[nH]c12 | -2.18 |
| CN1CCCN(C(=O)c2ccc(Br)s2)CC1 | 1.6 |
| COc1ccc(-n2c(SCC(=O)NCC3CCCO3)nc3n[nH]c(C)c3c2=N)cc1 (centres unmarked) | 7.29 |
| Cc1ccc(C(OCC(O)CNCc2ccc(F)cc2)c2ccccc2)cc1.O=C(O)C(=O)O (centres unmarked) | -75.4 |
| Cc1noc(C)c1C(=O)Nc1nc2ccc(F)cc2s1 | 2.2 |
| N#Cc1c(N2CCCC(O)C2)nc(N)c2c(N)nc3c(c12)CC(=O)N3C12CC3CC(CC(C3)C1)C2 (centres unmarked) | 8.76 |
| Cc1csc(NC(=O)CSc2nnc(-c3ccccn3)n2-c2ccc(C)c(C)c2)n1 | -57.4 |
| O=C(CSc1nc(C(F)(F)F)cc(=O)[nH]1)N1CCCCCC1 | 5.27 |
| CC(C)OCCCN1CN(S(=O)(=O)c2ccc(Cl)cc2)c2nc3ccccc3nc21 | 13.8 |
| Cc1ccccc1Nc1nc(N)nc(COC(=O)c2cccc(S(=O)(=O)N(C)C)c2)n1 | 8.43 |
| Cc1ccc(OCC(=O)Nc2ccc3c(c2)nc(CCN2CCC(C)CC2)n3C)cc1 | -53.3 |
| CC(C)(C)NCCOc1ccc2ccccc2c1 | 14.6 |
| Cc1ccc(Cn2c(SCC(C)C)nc3c2c(=O)[nH]c(=O)n3C)cc1 | 9.48 |
| S=C(N/N=C/c1ccco1)NC1CC2CCC1C2 (centres unmarked) | 8.84 |
